# Test results as given in PubChem BioAssay AID449762 (Southern Research Specialized Biocontainment Screening …, 2010).
# Hit rate of the full screen: of about 330,000 compounds, about 1,900 (0.58%) were called active. Inconclusive results (about 4%) are left out. Rule as the data show it: inconclusive = inhibition above about 70% without an active follow-up result; inactive = below that. These entries were drawn from the full list. Measured potencies and affinities stand elsewhere.
# Test: M. tuberculosis growth inhibition, HTS (AID 449762);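 also: bacterial growth assessed after seven days of incubation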
# Conditions: M. tuberculosis H37Rv growth inhibition, 7H9 media; at 25 µM; hits give high values
row,SMILES,inhibition
1,COc1ccc(OC)c(-c2csc(NC(=O)COC(=O)C3(C)CC3(Cl)Cl)n2)c1 (stereo not given),8.7% (inactive)
2,CN1CCN(C(=O)/C(=C/c2ccc(F)cc2)c2ccsc2)CC1,-3.93% (inactive)
3,CCS(=O)(=O)C1=NN2C(=N)/C(=C\c3ccc(OC(=O)c4ccco4)c(OC)c3)C(=O)N=C2S1,3.16% (inactive)
4,COc1cc(/C=C2\C(=N)N3N=C(S(=O)(=O)CC(C)C)SC3=NC2=O)ccc1OC(=O)c1ccco1,0.47% (inactive)
5,Cc1cc(C)c(NS(=O)(=O)c2ccc(Cl)c(C(=O)O)c2)c(C)c1,-6.92% (inactive)
6,O=C(NCCCNc1ccc([N+](=O)[O-])cc1)C(F)(F)F,-6.92% (inactive)
7,CCn1c(COc2ccc(OC)cc2)nnc1SCc1nc2ccccc2c(=O)[nH]1,-7.06% (inactive)
8,Cc1oc(-c2cccc(C(F)(F)F)c2)nc1CN1CCN(c2ccccn2)CC1,63.4% (inactive)
9,CCN(CC)c1ccc(/C=N\N2CCN(Cc3ccc(C)cc3)CC2)cc1,38% (inactive)
10,O=C(NC(=S)NNC(=O)c1cc2ccccc2cc1O)c1ccco1,2.19% (inactive)
11,COc1ccc(C(=O)NC(=S)NNC(=O)c2ccco2)cc1,70.2% (inactive)
12,CCOc1ccc(/C=N/NC(=O)C(C)N(c2ccc(OC)cc2)S(C)(=O)=O)cc1 (stereo not given),-10.4% (inactive)
13,Cc1ccc(N(CCC#N)C(=O)COC(=O)c2nc3nc(C)cc(C)n3n2)cc1,-2.21% (inactive)
14,Cc1nc(N2CCN(c3ccccn3)CC2)c2c(C)c(C(=O)N3CCN(c4cccc(Cl)c4)CC3)sc2n1,60.4% (inactive)
15,Cc1nc(N2CCN(c3ccccn3)CC2)c2c(C)c(C(=O)N3CCN(c4ccccc4F)CC3)sc2n1,61.9% (inactive)
16,CCCC(=O)Nc1nc2ccc(C(=O)OCC)cc2s1,-1.4% (inactive)
17,O=C(CN1C(=O)C2CCCCC2C1=O)OCn1nnc2ccccc2c1=O (stereo not given),2.65% (inactive)
18,O=C(CNC(=O)C1CCCCC1)OCn1nnc2ccccc2c1=O,12.9% (inactive)
19,COc1ccc(C)cc1NC(=O)CCCN1C(=O)CN(C)C1=O,4.23% (inactive)
20,CCN1CCN(C(=O)c2ccc(N3CC4CC(C3)c3cccc(=O)n3C4)c([N+](=O)[O-])c2)CC1 (stereo not given),2.16% (inactive)
21,Cc1ccc(CNC(=O)c2ccc(S(=O)(=O)N(C)C)cc2)n1C,3.61% (inactive)
22,COC(=O)c1c(NC(=O)c2ccccc2)sc2c1CC(C)(C)NC2(C)C,-11.2% (inactive)
23,CC1(C)Cc2c(sc(NC(=O)c3ccc(C(=O)c4ccccc4)cc3)c2C#N)C(C)(C)N1,2.99% (inactive)

row,SMILES,inhibition
1,COc1ccc(C2Nc3ccccc3C(=O)N2c2ccc(C)cc2)cc1COc1ccccn1 (stereo not given),-5.39% (inactive)
2,Cc1ccc(C)c(S(=O)(=O)N2CCN(CC(=O)Nc3cc(C)on3)CC2)c1,1.82% (inactive)
3,O=C(N/N=C/c1ccc[nH]1)c1cccc(Br)c1,47% (inactive)
4,O=C(N/N=C/c1ccc[nH]1)c1cccnc1,-9.86% (inactive)
5,COc1ccc(CCNC(=O)C2CCCN2S(=O)(=O)c2ccc(F)cc2)cc1OC (stereo not given),0.4% (inactive)
6,O=C(CN(Cc1ccco1)C(=O)Cn1nnc(-c2cccs2)n1)NCc1ccccc1,4.1% (inactive)
7,COC/C=C/C1=CC2=CC(=O)C(C)(OC(=O)c3cnc4ccccc4n3)C(=O)C2=CN1c1ccc(CO)cc1 (stereo not given),3.29% (inactive)
8,O=C(c1ccc2c(=O)n(Cc3ccccc3)c(=S)[nH]c2c1)N1CCCC1,-3.86% (inactive)
9,CC(CCN1CCC(n2nccc2NC(=O)c2ccccc2Cl)CC1)c1ccccc1 (stereo not given),15.6% (inactive)
10,Cc1nc(SCc2ccccc2F)c2cnn(-c3ccccc3)c2n1,9.04% (inactive)
11,Cc1ccc(-c2nc(C(=O)NCCCN3CCOCC3)cc3c2[nH]c2ccccc23)cc1,-3.27% (inactive)
12,COc1cccc(-c2nc(C(=O)NCCCN3CCOCC3)cc3c2[nH]c2ccccc23)c1,-10% (inactive)
13,Cc1ccc(OCCn2ncc3ccccc3c2=O)c(C)c1,9.3% (inactive)
14,COc1ccc2c(c1)C(=NO)c1cc(OC)ccc1-2,-4.82% (inactive)
15,ON=C1c2cc(OCCN3CCCCC3)ccc2-c2ccc(OCCN3CCCCC3)cc21,7.74% (inactive)
16,CC1CCCC(C)N1C(=O)COC(=O)c1ccccc1O (stereo not given),2.65% (inactive)
17,O=c1[nH]c2ccccc2nc1-c1ccccc1,-0.96% (inactive)
18,O=c1[nH]c2ccccc2nc1-c1ccc(Cl)cc1,2.14% (inactive)
19,O=C(N/N=C/C=C/c1ccco1)C(O)c1ccccc1 (stereo not given),50.7% (inactive)
20,O=C(CCCCCCCC(=O)c1ccccc1)c1ccccc1,4.08% (inactive)
21,O=C(CCCCCCC(=O)c1ccccc1)c1ccccc1,-5.92% (inactive)
22,COCC(=O)NC1(c2nnnn2CCOC(=O)Nc2ccc(Cl)cc2)CCCCC1,-9.42% (inactive)
23,S=C(NCCNC(=S)Nc1ccccc1Cl)Nc1ccccc1Cl,4.51% (inactive)

row,SMILES,inhibition
1,S=C(Nc1ccccc1Cl)Nc1ccc(Cl)cc1Cl,-2.8% (inactive)
2,CCC(Sc1nnc2c3ccccc3n(CC)c2n1)C(=O)Nc1sc2c(c1C#N)CCCC2 (stereo not given),1.09% (inactive)
3,O=[N+]([O-])c1ccc(Nc2nc(NCCO)nc(N3CCCC3)n2)cc1,7.94% (inactive)
4,O=[N+]([O-])c1ccc(Nc2nc(N3CCOCC3)nc(N3CCOCC3)n2)cc1,-0.58% (inactive)
5,S=C(Nc1ccccc1Cl)N(CCCN1CCOCC1)Cc1ccco1,0.76% (inactive)
6,Cc1ccc(-c2cc(C(=O)NC3=NCCS3)c3cc(Br)ccc3n2)o1,8.99% (inactive)
7,Cc1ccc2nc(-c3cccc(Br)c3)cc(C(=O)NC3CC3)c2c1,-6.86% (inactive)
8,CCN(Cc1ccccc1)C(=O)COC(=O)c1cc(S(=O)(=O)Nc2c(C)n(C)n(-c3ccccc3)c2=O)ccc1C,5.3% (inactive)
9,CCCCCN(C(=O)CCCSc1nncs1)c1c(N)n(CCCC)c(=O)[nH]c1=O,3.89% (inactive)
10,CN(C)c1ccc(/C=C/[N+](=O)[O-])cc1,39% (inactive)
11,CCN(CC)c1ccc(/C=C/[N+](=O)[O-])cc1,0.21% (inactive)
12,Cc1ccc(/C=N/NC(=O)c2csc(C)c2)o1,4.06% (inactive)
13,O=c1cc(-c2ccccc2)nc(Sc2ccc([N+](=O)[O-])cc2[N+](=O)[O-])[nH]1,57.1% (inactive)
14,O=[N+]([O-])c1ccc(Sc2cccc3cccnc23)c([N+](=O)[O-])c1,65.5% (inactive)
15,O=C(O)c1cc(N2C(=O)C3C4C=CC(C4)C3C2=O)ccc1NCc1cccnc1 (stereo not given),4.01% (inactive)
16,CCN(c1cc(C)cc(C)c1)S(=O)(=O)c1nnc(NC(=O)C(C)(C)C)s1,5.8% (inactive)
17,N/C(=N\OS(=O)(=O)c1cc(Cl)ccc1Cl)c1ccncc1,1.49% (inactive)
18,Cc1ccc(-c2c(C(=O)N/N=C/c3ccc(OC(C)C)cc3)nnn2-c2nonc2N)cc1,5.21% (inactive)
19,CCN1CCN(C(=O)C2CCN(Cc3nc(-c4cccc(Cl)c4)oc3C)CC2)CC1,-0.4% (inactive)
20,Cc1oc(-c2cccc(Cl)c2)nc1CN1CCC(C(=O)N2CCN(c3ccccn3)CC2)CC1,16.8% (inactive)
21,C=CCn1c(O)c(C(C)=NCCc2ccccc2)c(=O)[nH]c1=O,-9.8% (inactive)
22,COc1cccc(NC(=O)c2cc(CN3C(=O)c4ccccc4C3=O)ccc2OC)c1,-11.3% (inactive)
23,Cc1cc(C)cc(C(=O)O/N=C(\N)c2ccc(Br)cc2)c1,2.33% (inactive)

row,SMILES,inhibition
1,Cc1ccc(C(=O)O/N=C(\N)c2ccc(Br)cc2)cc1,17.7% (inactive)
2,Cc1ccc(-c2csc3ncnc(NCCC(=O)O)c23)cc1C,3.2% (inactive)
3,COC(=O)C1=C(C)N(C)C(=O)NC1c1cc2c(cc1Br)OCO2 (stereo not given),-1.06% (inactive)
4,Nc1nc(CN2CCN(c3cccc(Cl)c3)CC2)nc(N2CCCc3ccccc32)n1,34.9% (inactive)
5,COc1cccc(N2CCN(Cc3nc(N)nc(N4CCCc5ccccc54)n3)CC2)c1,55.4% (inactive)
6,O=S(=O)(Cc1cc(Cl)nc(-c2ccncc2)n1)c1ccccc1,3.28% (inactive)
7,Cc1ccn2c(NC3CCCC3)c(-c3ccncc3)nc2c1,-13.9% (inactive)
8,Cc1ccn2c(NC3CCCCC3)c(-c3cccc(SC4CCCCC4)c3)nc2c1,48.6% (inactive)
9,CC(C)CC(NS(=O)(=O)c1ccc2c(c1)oc(=O)n2C)C(=O)NCc1cccnc1 (stereo not given),-12.4% (inactive)
10,COCCCN1C(=O)c2ccc(C(=O)Nc3cccc(OC)c3)cc2C1=O,-8.36% (inactive)
11,COc1ccc(CCNC(=O)c2ccc([N+](=O)[O-])cc2Cl)cc1OC,-2.83% (inactive)
12,CCc1cc(C(=O)NC2CCCN(Cc3ccccc3F)C2)n(C)n1 (stereo not given),6.68% (inactive)
13,CC(C)CN(C(=O)CCC(=O)OC(C)C(=O)Nc1cccc(C#N)c1)c1c(N)n(CC(C)C)c(=O)[nH]c1=O (stereo not given),-4.92% (inactive)
14,CCOC(=O)CSc1nnc(COc2ccc3ccccc3c2)o1,6.46% (inactive)
15,COC(=O)CSc1nnc(COc2ccc3ccccc3c2)o1,-6.41% (inactive)
16,COc1ccc(N2CCN(C(=O)CCS(=O)(=O)c3ccc4c(c3)NC(=O)C(C)S4)CC2)cc1 (stereo not given),6.18% (inactive)
17,Cc1ccc(C(=O)Oc2ccc(Br)cc2C(=S)N2CCOCC2)cc1,11.3% (inactive)
18,O=Cc1c(NCc2ccc(Cl)cc2)c2ccccc2[nH]c1=O,2.94% (inactive)
19,CCCN(CC(=O)Nc1ccccc1OC)C(=O)CCC(=O)c1ccc(OCC)cc1,3.5% (inactive)
20,CCc1ccc(CNC(=O)C2Cc3cc(S(=O)(=O)N4CCCC4)ccc3N2C(C)=O)cc1 (stereo not given),-2.81% (inactive)
21,CSc1ccc(CNC(=O)C2Cc3cc(S(=O)(=O)N4CCCC4)ccc3N2C(C)=O)cc1 (stereo not given),2.84% (inactive)
